This is one part of a sample in which hits are shown more often than they occur.
ALOX12 inh – ALOX12 (human) lipoxygenase inhibition; purified 12hLO, xylenol orange hydroperoxide absorbance; 580,000 tested, 1.1% active; Potency, µM (highest dose often 108 µM), without a hit: top-dose activity change, negative = inhibition, actives largely listed as inhibitors; AID 1671190; note: potency is the fitted concentration of half-maximal effect
Target sequence (P18054 whole entry, looked up): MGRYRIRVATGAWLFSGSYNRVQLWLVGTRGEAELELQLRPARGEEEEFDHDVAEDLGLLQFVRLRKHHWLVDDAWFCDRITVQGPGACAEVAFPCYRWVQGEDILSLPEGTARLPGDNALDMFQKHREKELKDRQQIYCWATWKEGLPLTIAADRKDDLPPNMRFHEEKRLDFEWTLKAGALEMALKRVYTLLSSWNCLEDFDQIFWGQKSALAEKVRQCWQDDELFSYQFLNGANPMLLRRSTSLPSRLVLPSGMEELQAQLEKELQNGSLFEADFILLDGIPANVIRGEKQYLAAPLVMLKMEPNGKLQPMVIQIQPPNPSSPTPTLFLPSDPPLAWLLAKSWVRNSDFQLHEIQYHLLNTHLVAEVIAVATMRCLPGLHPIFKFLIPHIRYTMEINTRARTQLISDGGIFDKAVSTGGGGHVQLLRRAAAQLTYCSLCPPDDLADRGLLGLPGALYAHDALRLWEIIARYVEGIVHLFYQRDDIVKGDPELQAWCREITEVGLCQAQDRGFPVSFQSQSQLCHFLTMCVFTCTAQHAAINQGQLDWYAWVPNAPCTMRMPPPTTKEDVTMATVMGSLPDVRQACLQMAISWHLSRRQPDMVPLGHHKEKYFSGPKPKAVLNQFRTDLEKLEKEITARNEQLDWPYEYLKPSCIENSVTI
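Hydroperoxide product was detected by ferrous iron/xylenol orange as the 573 to 405 nm absorbance ratio. Arachidonic acid at 40 uM (final) was turned over for 30 min at room temperature by 150 nM human 12hLO, pH 7.0 Hepes buffer, after 15 min compound preincubation.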
HT1080-NT tox – kills 2HG-producing HT-1080-NT fibrosarcoma cells; Potency, µM (series often up to 46.1 µM), inactives show top-dose activity, negative = less viability, most hits filed as cytotoxic; 360,000 tested, 1.6% active; HT-1080-NT fibrosarcoma viability, CellTiter-Glo ATP luminescence, 48 h; AID 686970;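 note: NT is the 2HG producing partner of a matched IDH1 knockdown line; potency is the fitted concentration of half-maximal effect; 0% = DMSO-treated cells and -100% = media-only wells without cells; nearly all actives have a fitted effect of over 55% in size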
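750 cells/well, RPMI + 5% FBS; 2 h settle, compound pin-transfer, 48 h at 37 degrees C. CellTiter-Glo 10 min RT, luminescence. Normalized to DMSO and media-only wells.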
HT1080 IDH1KD tx – kills HT-1080 cells with IDH1 knockdown; HT-1080 IDH1 knockdown viability, ATP luminescence, 48 h; Potency, µM (highest dose often 46.1 µM), for inactives: top-dose activity, negative = toxicity, hits mostly cytotoxic; AID 686971; 360,000 tested, 2% active;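 note: potency is the fitted concentration of half-maximal effect; 0% = DMSO wells and -100% = cell-free medium wells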
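In this qHTS, HT-1080 cells depleted of IDH1 are exposed for 48 h at 37 °C to compound titrations. Toxicity is scored from CellTiter-Glo luminescence, with DMSO as full viability and medium alone as none.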
IL-1B inflam inh – blocks inflammasome-driven IL-1 beta release. 360,000 tested, 4.7% active. activity change, % at 57.5 µM. AID 743279. THP-1 LPS/ATP IL-1B secretion, AlphaLISA, 16 h; active compounds read low; in the data active = activity change below about -50%; inconclusive = mostly about -30% to -49%
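THP-1 cells pretreated 1 hr with compounds (up to 57.5 uM final), then stimulated with LPS (250 ng/mL final) plus ATP (1.25 mM final); secreted IL-1B measured by AlphaLISA after 16 hr, decreased signal indicating inhibition.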
TDP1 cell CPT – DT40-hTDP1 cell growth loss with CPT | chicken DT40 Tdp1-/-;hTDP1 cells + 20 nM CPT, ATP luminescence, 48 h | Potency, µM (doses to about 46.2 µM), without a hit: at the top dose activity change, negative = growth inhibition, hits mostly inhibitors | 420,000 tested, 12% active | AID 686979; note: potency is the fitted concentration of half-maximal effect; nearly all actives have a fitted effect of over 55% in size
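Chicken DT40 Tdp1-/- cells stably complemented with human TDP1 were seeded at 400 cells/well in medium containing 20 nM camptothecin, exposed to pin-transferred compounds, and grown at 37 °C for at least 48 hr. Viability was read as ATP luminescence.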
TDP1 cell noCPT – qHTS for Inhibitors of human tyrosyl-DNA phosphodiesterase 1 (TDP1): qHTS in cells in absence of CPT. DT40 Tdp1-/- hTDP1 cells, no CPT, ATP luminescence, 48 h. Potency, µM (series often up to 46.2 µM), without a hit: at the top dose activity change, negative = growth inhibition, hits mostly inhibitors. 420,000 tested, 15% active. AID 686978, 2013; note: potency is the fitted concentration of half-maximal effect; nearly all actives have a fitted effect of over 55% in size
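Growth of hTDP1-complemented DT40 Tdp1-knockout cells is measured by ATP luminescence after at least 48 hr compound exposure at 37 °C, with DMSO substituting for the 20 nM CPT used in the parallel screen.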
* hit, by the source's call; i = inactive; ? = inconclusive; . = no result shown; [ ] = remark or other dose. Unless noted, calls come from the whole dose curve; as a rule, active = well fitted curve in the direction sought with a large enough effect; inconclusive = small, poorly fitted or top-dose-only effect, or another doubt; inactive = no such curve, though single readings can be large; an effect the other way counts as inactive or inconclusive. Unless noted, % is set by controls: 0 for no effect and ±100 for the full control effect.

SMILES	ALOX12 inh	HT1080-NT tox	HT1080 IDH1KD tx	IL-1B inflam inh	TDP1 cell CPT	TDP1 cell noCPT
COc1ccc(CC(=O)Nc2ccc(-c3noc(-c4ccccc4OC)n3)cc2)cc1	?	-25%	?	-63*	?	?
CCCCn1c(CCNC(=O)CCC)nc2ccccc21	17%	11%	4%	-5	-24%	?
Cc1cc(C)n(-c2cc(-c3ccccc3)nc(C)n2)n1	6%	2%	-1%	-6	16µM*	?
COc1ccc(C(C(=O)NC2CCCCC2)n2c(=O)c(-c3cc4ccccc4[nH]3)nc3ccccc32)cc1 (stereo unspecified)	?	-21%	-16%	27	?	15µM*
COc1ccc(N(Cc2cccs2)C(=O)COc2ccc(C(C)C)cc2)cc1	-18%	.	.	.	23µM*	21µM*
CCCCCc1c(-c2ccccc2F)ncn1CCc1ccccc1OC	-74%	?	?	-95*	16µM*	18µM*
C/C(=N\NC(=O)c1ccc(OC2OCCOC2Oc2ccc(C(=O)N/N=C(\C)c3ccncc3)cc2)cc1)c1ccncc1 (stereo unspecified)	-4%	?	?	-2	6.5µM*	7.3µM*
O=C(NCCc1ccc(Cl)cc1)c1ccc(CS(=O)(=O)c2ccc(Cl)cc2)o1	3%	.	.	.	16µM*	?
Nc1c(NCCC2=CCCCC2)c(=O)[nH]c(=O)n1Cc1ccccc1	0%	-7%	-7%	-12	26µM*	6.5µM*
Cc1c(NC(=O)c2ccc(Br)o2)cccc1-c1nc2ccccc2o1	3%	.	.	.	26µM*	23µM*
Cn1c(=O)c2c(ncn2CCCC(=O)Nc2ccc(N3CCCC3=O)cc2)n(C)c1=O	1%	.	.	.	.	.
Cc1ccc(-c2cnc(CCC(=O)Nc3nccs3)o2)cc1C	-2%	.	.	.	.	.
Clc1ccccc1C1(c2ccnc(NCCc3ccncc3)n2)CCNCC1	26%	.	.	.	.	.
COc1ccc(C2Cn3nnc(-c4nc(-c5cccc(C(F)(F)F)c5)no4)c3CO2)cc1 (stereo unspecified)	16%	.	.	.	.	.
CNC(=O)CCn1nc(-c2ccc(C)cc2)c2ccccc2c1=O	.	14%	7%	16	0%	-16%
Cc1ccc(C(=O)N(C)CC(=O)Nc2ccc(Cl)c(C(F)(F)F)c2)cc1S(=O)(=O)N1CCCCC1	1%	?	?	-23	?	23µM*
C/C(=N\NC(=O)C(O)(c1ccccc1)c1ccccc1)c1ccc(C)o1	1%	-18%	-17%	7	?	18µM*
COc1cccc2[nH]c(C(=O)NCCCc3nnc4ccccn34)cc12	22%	.	.	.	.	.
COc1ccc(NC(=O)CN2CCN(c3ccccc3F)CC2)cc1	-1%	2%	3%	11	-20%	-1%
COc1ccc(C(=O)N2CCc3ccc(C(=O)Nc4ccc5c(c4)OCCO5)cc32)cc1	31%	.	.	.	.	.
COc1ccc2oc(-c3ccccc3)c(C(=O)N3CCOCC3)c2c1	0%	-6%	-1%[9.24 µM]	-8	16µM*	13µM*
COc1ccc(CN2C[C@@H](CO)O[C@@H](n3cnc4c(NCc5cc(OC)c(OC)c(OC)c5)ncnc43)C2)cc1	13%	-20%	-8%	16	?	?
O=c1c2ccccc2sn1-c1ccc(S(=O)(=O)N2CCCC2)cc1	-78%	-1%	-3%[9.24 µM]	-102*	3.3µM*	5.2µM*
Cc1ccc(/C=N/NC(=O)CSc2nnc(-c3ccc(Cl)cc3)n2-c2ccc(Cl)cc2)o1	-6%	18µM*	?	-3	23µM*	?
CC(C)CCNC(=O)NC(=O)COC(=O)Cc1c[nH]c2ccccc12	-30%	.	.	.	.	.
SMILES	ALOX12 inh	HT1080-NT tox	HT1080 IDH1KD tx	IL-1B inflam inh	TDP1 cell CPT	TDP1 cell noCPT
CN1CCN(S(=O)(=O)c2cccc(C(=O)Nc3ccccc3N3CCCC3)c2)CC1	407%	-8%	-1%	i	-26%	-20%
Cc1ccc(Cl)cc1N1CCN(CCCNC(=O)Cn2ncc3c([nH]c4ccccc43)c2=O)CC1	-40%	.	.	.	15µM*	8.2µM*
Cc1nc2ccccc2nc1SCC(=O)N1CCOC(C)C1 (stereo unspecified)	5%	.	.	.	.	.
Cc1nc(CC2CCN(C(=O)Cc3ccccc3)CC2)n[nH]1	40%	.	.	.	.	.
COc1ccc(C(=O)N/N=C/c2ccc(OC)c(COc3ccc(F)cc3F)c2)cc1	-3%	-1%	-10%	-6	?	18µM*
N#C/C(=C\c1cccc([N+](=O)[O-])c1)C(=O)NCc1ccc(Cl)cc1	?	?	?	-108*	5.8µM*	12µM*
C[C@H](NC(=O)C(=O)Nc1cccc2[nH]ccc12)c1ccccc1	-7%	.	.	.	.	.
COc1ccccc1NS(=O)(=O)c1ccc(NC(=O)Cc2cccs2)cc1	-4%	-7%	-8%	0	?	?
COc1cccc(N(CC(=O)NCCSc2ccccn2)S(=O)(=O)c2ccccc2)c1	-1%	-1%	-5%	-59*	-20%	?
Cc1nn(C)c2ncc(C(N)=O)c(Oc3cccnc3)c12	61%	3%	11%	0	3%	-23%
Cc1ccc(/C=C2\SC(=S)N(CCC(=O)NNC(=O)c3ccncc3)C2=O)cc1	i	4%	17%	-13	1%	-10%
N=C(N)SCCN	1%	12%	-1%	21	23µM*	15µM*
CC(/C=N/NC(=O)c1nnn(-c2nonc2N)c1CN1CCCCC1)=C\c1ccccc1	-27%	?	?	-7	?	?
COc1ccc(C)cc1NC(=O)C1CCC(CNS(=O)(=O)c2ccc3c(c2)CCCC(=O)N3)CC1 (stereo unspecified)	-22%	.	.	.	9.2µM*	4.6µM*
CC(=O)NC1(C)CCCN(Cc2ccc(Oc3ccccc3)cc2)C1 (stereo unspecified)	5%[176 µM]	.	.	.	.	.
COC(=O)c1cc(OC)c(OC)cc1NC(=O)c1c(-c2ccccc2Cl)noc1C	1%	2%	2%	7	18µM*	13µM*
CN1C(=O)c2cccc3c(S(N)(=O)=O)ccc1c23	0%	-2%	-1%	-88*	-27%	-3%
CN1CCCCC(CC(=O)Nc2ccc(N3CCOCC3)cc2)C1=O (stereo unspecified)	35%	.	.	.	.	.
CC1CCCc2c1nc1sc3c(c1c2-c1cccc(F)c1)CCCC3 (stereo unspecified)	-1%	.	.	.	.	.
C[C@@H]1CN(Cc2ccc3c(c2)CN(C(=O)c2ccc(Oc4ccccc4)o2)CCO3)C[C@H](C)O1	13%	.	.	.	-14%[9.04 µM]	12µM*
NS(=O)(=O)c1ccc(NC(=O)c2cccc3ccccc23)cc1	14%	3%	-5%	-15	11%	2%

High-throughput results from PubChem BioAssay.
